Results filed as inconclusive are left out. The source made the active and inactive calls. Calls follow the shape of the dose curve; as a rule, active = well fitted inhibition curve with a large enough effect; inconclusive = small, poorly fitted or top-dose-only effect, or effect the other way; inactive = flat fitted curve, though single readings scatter.

The assay deals with ATP-dependent 6-phosphofructokinase (Trypanosoma brucei brucei) (UniProt O15648). As to the kind of experiment: qHTS Assay to Find Inhibitors of T. brucei phosphofructokinase: hit validation (AID 492961).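 Also: luminescence reports ADP formed as PFK phosphorylates fructose-6-phosphate with ATP.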 As to conditions: T. brucei PFK, ADP-Glo luminescence; series mostly up to 24.3 µM. The source says: NIH Molecular Libraries Probe Production Network [MLPCN] NIH Chemical Genomics Center [NCGC] Grant: 1 R03 MH092153-01 PI Name: Malcolm Walkinshaw, University of Edinburgh NCGC Assay Overview: Various species of the protozoan family Trypanosomatidae are responsible for a range of serious human diseases in tropical and subtropical areas of the world. […] Many of the disorders caused by trypanosomatids are fatal if left untreated, but most currently used drugs are inefficient and toxic. […] Oxidative metabolism involving the mitochondrial tricarboxylic acid cycle and oxidative phosphorylation are repressed in these parasites, and recent RNA interference (RNAi) experiments have shown that even partial depletion of certain individual glycolytic enzymes can lead to the death of cultured parasites. One such glycolytic enzyme, phosphofructokinase (PFK), catalyzes the formation of fructose-1,6-bisphosphate (F1,6BP) and ADP from fructose-6-phosphate (F6P) and ATP, and in many metabolic circumstances makes an important contribution to the control of flux through the glycolytic pathway. As a specific glycolytic target, PFK is particularly attractive as it catalyzes the first irreversible step in glycolysis, and structural and kinetic studies have shown very substantial and essential differences from corresponding host enzymes, allowing for the discovery of parasite-selective inhibitors. The goal of this screen is to find small-molecule inhibitors of T. brucei PFK using a biochemical assay that measures PFK activity as a function of ADP production. A luminescence-based assay for T. brucei PFK activity has been developed which uses luciferase to detect production of ADP. Traditional luciferase-based nucleotide detection reagents rely on ATP production as a direct substrate for the luciferase reaction; however, PFK catalyzes the transfer of a phosphate from ATP to F6P, resulting in the net depletion of ATP. To directly measure the ADP product of the PFK reaction, we used the ADP-Glo detection kit (Promega), which utilizes two separate reactions to 1) deplete all remaining uncatalyzed ATP and 2) convert all remaining ADP to ATP, which is then detected through a traditional luciferase-coupled reaction. Compounds were screened as a concentration-titration series that ranged from 57 uM to 0.7 nM.
Chain of ATP-dependent 6-phosphofructokinase (Trypanosoma brucei brucei) (O15648 whole entry, looked up): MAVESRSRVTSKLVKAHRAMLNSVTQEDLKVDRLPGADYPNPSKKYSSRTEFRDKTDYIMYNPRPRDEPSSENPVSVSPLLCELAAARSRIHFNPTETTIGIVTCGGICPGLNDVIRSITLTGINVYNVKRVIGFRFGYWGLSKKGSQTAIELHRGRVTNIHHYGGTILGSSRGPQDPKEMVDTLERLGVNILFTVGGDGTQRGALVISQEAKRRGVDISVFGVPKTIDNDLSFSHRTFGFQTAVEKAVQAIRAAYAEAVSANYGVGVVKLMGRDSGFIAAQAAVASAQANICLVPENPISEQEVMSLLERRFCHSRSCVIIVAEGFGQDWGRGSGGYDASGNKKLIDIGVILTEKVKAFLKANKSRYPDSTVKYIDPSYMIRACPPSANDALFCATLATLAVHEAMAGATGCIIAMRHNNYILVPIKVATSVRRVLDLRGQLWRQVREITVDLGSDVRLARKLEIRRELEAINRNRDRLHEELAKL
NCGC Assay Protocol Summary: Substrate buffer was dispensed into white, solid 1536-well plates at 3uL/well in 0.1M triethanolamine (TEA) buffer, pH 8.0, containing final concentrations of 5 mM MgCl2, 0.01% Tween20, 0.5 mM fructose-6-phosphate (F6P) and 0.1mM ATP. Then, 23 nL of compounds or DMSO were delivered to each well using a pin tool. One uL T. brucei PFK (0.1M TEA, 0.01% Tween20, 0.1% bovine serum albumin (BSA) and 1.25nM PFK, final concentrations) was then dispensed, and plates were incubated at room temperature for 45 min. The luminescent detection reagent, ADP-Glo (Promega), was then added in two steps: the first reagent, ADP-Glo (which converts remaining uncatalyzed ATP), was added at 2.5uL/well and incubated for ten minutes at room temperature, and the second component, Kinase Detection reagent (which converts ADP to ATP as a substrate for luciferase-based luminescence), was added immediately after at 5uL/well, followed by one final ten minute room temperature incubation. The plates were measured on a ViewLux plate reader for luminescent signal using a clear filter with a one second exposure. The %Activity was determined from the corrected luminescence values. As no specific T. brucei PFK inhibitors have been identified in the literature, 1x (1.25nM) and 0x PFK enzyme controls (untreated) were included to normalize %Activity of identified inhibitors; 0x enzyme values corresponded to 100%Activity (full inhibition), while 1x PFK enzyme values were used to normalize 0%Activity (no inhibition). Concentration-response curves were fitted to the signals arising from the resulting luminescence. […]
A general note: Quantitative high-throughput screening tests each substance at several concentrations.
`NC(=O)N[C@H]1NC(=O)NC1=O`: the result was inactive.
Then `COc1ccc(CC(N)C(=O)NC2C(CO)OC(n3cnc4c(N(C)C)ncnc43)C2O)cc1` (stereo not given), with “inactive”; and `CC(=O)OCC(=O)[C@@]1(O)[C@H](C)C[C@@H]2[C@H]3CCC4=CC(=O)C=C[C@]4(C)[C@]3(F)[C@@H](O)C[C@@]21C`, with “inactive”; and `CCOC(=O)[C@H](CCc1ccccc1)N[C@@H](C)C(=O)N1[C@H](C(=O)O)C[C@H]2CCC[C@@H]21`, with “inactive”.
Under `C[C@H](O)Cn1cnc2c1c(=O)n(C)c(=O)n2C` stands “inactive”; under `C[C@H](N[C@@H](C)COc1ccccc1)[C@H](O)c1ccc(O)cc1`, “inactive”.
Then `CCOC(=O)O[C@@H](C)OC(=O)[C@@H]1N2C(=O)[C@@H](NC(=O)[C@@H](N)c3ccccc3)[C@H]2SC1(C)C`, with “inactive”.
Consider `CNC1C(OC2C(O[C@@H]3C(O)C(O)[C@@H](N=C(N)N)C(O)C3N=C(N)N)OC(C)[C@@]2(O)CO)OC(CO)C(O)C1O` (stereo not given in full), for which the molecule was called inactive.
As for `COC(=O)N/N=C/C1=C[N+](=O)c2ccccc2[N+]1=O`, the molecule was called inactive.
Then `NCC1CCC(N)C(O[C@@H]2C(O)[C@H](O[C@H]3OC(CO)C(O)C(N)C3O)[C@@H](N)C[C@H]2N)O1` (stereo not given in full), with “inactive”; and `C[N+]12CCC(CC1)[C@@H](OC(=O)C(O)(c1ccccc1)c1ccccc1)C2`, with “inactive”.
Then `OCC1OC(n2cnc3c(=S)nc[nH]c32)C(O)C1O` (stereo not given), with “inactive”; and `O=C1O[C@H](CN2CCOCC2)CN1/N=C\c1ccc([N+](=O)[O-])o1`, with “inactive”.
On to `CCN1CCC[C@@H](OC(=O)C(c2ccccc2)c2ccccc2)C1`, for which the molecule was classed as inactive.
Under `CC(=O)[C@]1(O)CCC2C3C=C(Cl)C4=CC(=O)C5CC5[C@@]4(C)C3CC[C@]21C` (stereo not given in full) stands “inactive”; under `O=C(O)CN(CC(=O)O)Cc1cc2c(-c3ccccc3C(=O)O)c3cc(CN(CC(=O)O)CC(=O)O)c(=O)cc-3oc2cc1O`, “inactive”; under `CN1CCO[C@H](c2ccccc2)c2ccccc2C1`, “inactive”.
For `CC(C)=CCC[C@](C)(O)C1CC=C(C)CC1` (stereo not given in full), the call was inactive.
For the molecule `CO[C@H]1[C@@H](OC(N)=O)[C@H](O)[C@@H](Oc2ccc3c(O)c(NC(=O)c4ccc(O)c(CC=C(C)C)c4)c(=O)oc3c2C)OC1(C)C`, the outcome was inactive.
Under `CO[C@]1(NC(=O)C2SC(=C(C(N)=O)C(=O)O)S2)C(=O)N2C(C(=O)O)=C(CSc3nnnn3C)CS[C@H]21` (stereo not given in full) stands “inactive”; under `CCC(=O)O[C@@H]1[C@H](C)O[C@H](O[C@H]2[C@@H](N(C)C)[C@H](O)[C@@H](O[C@@H]3[C@@H](CC=O)C[C@@H](C)[C@@H](O)/C=C\C=C/C[C@@H](C)OC(=O)C[C@@H](OC(=O)CC)[C@H]3OC)O[C@H]2C)C[C@]1(C)O`, “inactive”; under `CC1(C)OC2CC(=O)OC[C@@]23C1CC(=O)[C@]1(C)C3CC[C@@]2(C)C(c3ccoc3)OC(=O)C3O[C@@]321` (stereo not given in full), “inactive”.
Then `CC(=O)O[C@@]1(C(C)=O)CCC2C3CC(C)C4=CC(=O)CC[C@@]4(C)C3CC[C@]21C` (stereo not given in full), with “inactive”; and `CC[C@@]12CCCN3CCc4c(n(c5ccccc45)[C@](O)(C(=O)OC)C1)C32` (stereo not given in full), with “inactive”.
Take `C=CCN1C(=CCO)[C@H]2C[C@H]3[C@@H]1CC[C@@]31c3ccccc3N3C=C4[C@@H]5N(/C=C/2[C@H]31)c1ccccc1[C@]51CC[C@H]2[C@H]1C[C@@H]4/C(=C/CO)N2CC=C`: the outcome was inactive.
Then `C[C@]12C=CC(=O)C=C1CCC1C2C(O)C[C@]2(C)C1CC[C@]2(O)C(=O)CO` (stereo not given in full), with “inactive”; and `C#C[C@@]1(O)CC[C@@H]2[C@@H]3CCC4=C(CCC(=O)C4)[C@H]3CC[C@]21C`, with “inactive”.
Then `CCC(CCC(C)C1CCC2C3CC=C4CC(O)CC[C@@]4(C)C3CC[C@@]12C)C(C)C` (stereo not given in full), with “inactive”.
Under `NC[C@@H]1O[C@H](O[C@@H]2[C@H](O[C@@H]3O[C@H](CO)[C@@H](O)[C@@H]3O)[C@@H](O)[C@@H](N)C[C@H]2N)[C@@H](N)[C@H](O)[C@@H]1O` stands “inactive”; under `C[C@@]12C=CC(=O)C=C1CCC1C3CC(O)[C@@](O)(C(=O)CO)[C@]3(C)CC(O)[C@]12F` (stereo not given in full), “inactive”.
For the molecule `CN(C/C=C\c1ccccc1)Cc1cccc2ccccc12`, the call was inactive.
Then `CCC(=O)O[C@@]1(C(=O)CCl)C(C)CC2C3CCC4=CC(=O)C=C[C@@]4(C)[C@]3(F)C(O)C[C@]21C` (stereo not given in full), with “inactive”.
Under `O=C(O)[C@@H]1CCCN1` stands “inactive”; under `O=C(N/N=C\c1ccc([N+](=O)[O-])o1)c1ccc(O)cc1`, “inactive”.
Under `C[C@H](Oc1ccccc1)C(=O)N[C@@H]1C(=O)N2[C@@H]1SC(C)(C)[C@@H]2C(=O)O` stands “inactive”; under `Cc1ccc(S(=O)(=O)NC(=O)NN2C[C@H]3CCC[C@@H]3C2)cc1`, “inactive”; under `CC(=O)N[C@@H]1C(O)OC(CO)C(O)C1O` (stereo not given in full), “inactive”.
Turning to `COC1OC(CO)C(OC2OC(C(=O)O)C(OC3OC(COS(=O)(=O)O)C(OC4OC(C(=O)O)C(OC5OC(CO)C(OC6OC(C(=O)O)C(OC7OC(COS(=O)(=O)O)C(OC8OC(C(=O)O)=C[C@H](O)C8OS(=O)(=O)O)C(O)C7NC(C)=O)[C@@H](O)C6O)C(O)C5NC(C)=O)[C@@H](O)C4O)C(O)C3NC(C)=O)[C@@H](O)C2O)C(O)C1NC(C)=O` (stereo not given in full), the outcome was inactive.
Under `C[C@]12CCC(=O)C=C1CCC1C2C(=O)C[C@]2(C)C1CC[C@]2(O)C(=O)CO` (stereo not given in full) stands “inactive”; under `CC(C)(C)NC[C@H](O)COc1cccc2c1C[C@@H](O)[C@@H](O)C2`, “inactive”.

These data come from PubChem BioAssay (NCATS).
